FXN GAA850 act = FXN promoter activators, primary screen, cell-based, luciferase luminescence, HEK293 lucGAA850 | activation, % at 6 µM | 360,000 tested, 0.56% active | HEK293 lucGAA850 FXN promoter luciferase reporter, 24 h; percent of 10 µM SAHA response | AID 540364, 2011;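 active = activation above the average of all compounds screened plus 3 SD, cutoff fixed separately per campaign, cut at about 7.5% in these data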;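 note: 0% = DMSO wells and 100% = 10 µM SAHA wells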
FAS TE block = FAS thioesterase domain inhibitors, primary screen, biochemical, fluorescence intensity, uHTS | inhibition, % at 15 µM | recombinant FAS-TE, OMFH fluorogenic substrate, fluorescence endpoint | AID 602261, 2012 | 360,000 tested, 0.67% active | Fatty acid synthase (Homo sapiens), P49327;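 active = compounds whose normalised, plate-corrected inhibition of enzyme fluorescence in the single-dose primary screen is 50% or more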;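 note: 0% = DMSO with enzyme and 100% = substrate without enzyme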
proKLK7 act = proKLK7 zymogen activators, primary screen, biochemical, fluorescence intensity. Kallikrein-7 (Homo sapiens), P49862. purified proKLK7, EDANS-DABCYL substrate fluorescence; 100% is mature enzyme control, 0% vehicle. 370,000 tested, 0.9% active. activation, % at 7 µM;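 active = activation above the mean of all tested compounds plus 3 SD, computed per campaign excluding outliers beyond control limits, cut at about 13% in these data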
SMARCA2 act = SMARCA2 (BRM) function activators, primary screen, cell-based, luminescence, high throughput | MG213 cells, MMTV-luciferase reporter, dexamethasone, overnight | activation, % at 9.1 µM | 370,000 tested, 1% active; in the data active = activation above about 7.8%;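 note: 0% = vehicle wells and 100% = reference activator wells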
GAA30 counter = GAA30 FXN promoter activators, confirmation, counter-screen for GAA850 frataxin promoter activator project, cell-based, luminescence, HEK293, lucGAA30, triplicate; shares compounds with FXN GAA850 act; HEK293 lucGAA30 FXN promoter luciferase, 24 h; DMSO = 0%, 5 µM ipriflavone = 100%; activation, % at 6 µM; 1,900 tested, 66% active; AID 588350, 2011;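 active = mean activation above the mean of solvent-only control wells plus 3 SD, cut at about 22% in these data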;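 note: counterscreen of GAA850 promoter hits where activity marks nonselective or luminescence artifacts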
GAA850 confirm = FXN GAA850 promoter activators in reporter cells, confirmation, cell-based, luminescence, HEK293 lucGAA850, triplicate; 1,900 tested, 86% active; activation, % at 6 µM; shares compounds with FXN GAA850 act; AID 588351, 2011; HEK293 lucGAA850 FXN promoter luciferase reporter, 24 h; 100% = activation by SAHA;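 active = mean activation above a set limit taken from the primary screen, cut at about 8% in these data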;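 note: 0% = DMSO wells and 100% = 10 µM SAHA wells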
FAS-TE inh conf = FAS thioesterase domain inhibitors, confirmation, biochemical, fluorescence intensity, single concentration | shares compounds with FAS TE block | recombinant FAS-TE, OMFH fluorogenic substrate | inhibition, % at 15 µM | 2,300 tested, 45% active | AID 624325, 2012;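 active = compounds inhibiting the enzyme by at least 50% at 15 µM in any one of the replicates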;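 note: 0% = enzyme with DMSO only and 100% = wells lacking enzyme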
SMARCA2 act conf = SMARCA2 (BRM) function activators, confirmation, cell-based, luminescence, triplicate. shares compounds with SMARCA2 act. activation, % at 9.1 µM. 3,500 tested, 30% active. AID 652260, 2013. MG213 cells, MMTV-luciferase with dexamethasone, overnight; MG213 cells expressing E1A, Rb sequestered; DMSO wells 0%, reference activator 100%;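 active = activation above its plate's cutoff, the mean activation of tested wells plus 3 SD, cut at about 7.9% in these data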
VP16 Luc act = GAL4-VP16 luciferase reporter activation, counter-screen for SMARCA2 (BRM) activator project, cell-based, pG5luc, luminescence, high throughput | activation, % at 9.1 µM | AID 686939, 2013 | 3,500 tested, 41% active | HEK293 GAL4-VP16 pG5luc reporter; scaled: DMSO wells 0%, SAHA wells 100% | shares compounds with SMARCA2 act;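 active = activation above the solvent-only control well mean plus 3 SD, averaged across control plates, cut at about 5.2% in these data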
An asterisk follows results filed as active; . = no result shown. Rows were chosen to be rich in hits. Some 2.9% of all compounds tested hit in one or more screens of this group.

SMILES	FXN GAA850 act	FAS TE block	proKLK7 act	SMARCA2 act	GAA30 counter	GAA850 confirm	SMARCA2 act conf	VP16 Luc act	others
Clc1ccc2oc(-c3ccccc3)cc(=NCCCN3CCOCC3)c2c1	9.4*	-3.2	0.2	16.7*	51.4*	21.7*	14.5*	5.6*
CCN(CC)C(=S)SSC(=S)N(CC)CC	20.1*	-0.2	1.0	9.2*	-116.7	-34.4	-9.3	7.0*
c1ccc2nc3c(ccc4ccccc43)cc2c1	7.7*	22.1	-4.5	14.6*	105.8*	36.7*	4.6	7.7*
CCN(CC)C(=O)[C@H]1C[C@H](CC(=O)NCC23CC4CC(CC(C4)C2)C3)C(=O)N2CCc3c([nH]c4cc(-c5ccco5)ccc34)[C@]12C	2.5	41.8	-7.2	1.0	.	.	.	.
CCn1c(SCC(=O)N2CCN(C)CC2)nc2c1c(=O)n(C)c(=O)n2C	1.0	-4.0	-0.6	1.4	.	.	.	.
COc1ccc(N2C(=O)N3[C@H](c4ccc(Cl)cc4)[C@@H]4C(=O)N(C5CCCCC5)C(=O)[C@@H]4[C@]3(Cc3ccc(Cl)cc3)C2=O)cc1	7.9*	87.9*	0.1	0.1	31.3*	12.0*	.	.	FAS-TE inh conf=28.8
CCCCCCN=C1CC(C)(C)CC(=O)/C1=C(/O)CCC	2.3	12.9	0.8	-4.9	.	.	.	.
CCOC(=O)[C@@H]1[C@H]2COc3ccc(Br)cc3[C@@H]2N2C(=O)N(c3cccc(Cl)c3)C(=O)[C@@]12C	9.9*	73.3*	0.2	-0.2	-8.5	0.1	.	.	FAS-TE inh conf=52.0*
Clc1cccc(-c2nc(NCCCN3CCOCC3)c3ccccc3n2)c1	1.3	6.6	0.7	-2.9	.	.	.	.
CC(C)N1CCC(N2CCN(Cc3ccc(-c4ccccc4Cl)o3)CC2CCO)CC1 (stereo unspecified)	1.4	-1.1	0.3	-1.5	.	.	.	.
COc1ccc(OC)c(-c2nn(-c3ccccc3)cc2C(=O)NCC2CCCO2)c1 (stereo unspecified)	0.3	-2.6	0.6	-0.2	.	.	.	.
O=[N+]([O-])c1c(Nc2ccccc2O)cc(Cl)c2nonc12	10.8*	65.1*	0.3	3.7	-78.6	-7.9	.	.	FAS-TE inh conf=52.7*
CCc1ccc(NC(=O)c2nc(S(=O)(=O)Cc3ccccc3)ncc2Cl)cc1	-8.7	49.4	-0.1	-13.1	.	.	.	.
CN1C(=O)c2cc(NS(=O)(=O)c3cccc(F)c3)ccc2OC[C@@H]2O[C@H](CC(=O)O)CC[C@H]21	.	.	0.0	-0.2	.	.	.	.
COc1cc(O)c2c(=O)c(-c3ccc(O[C@@H]4O[C@H](CO)[C@@H](O)[C@H](O)[C@H]4O)cc3)coc2c1	9.0*	-8.8	-0.3	8.8*	107.9*	30.8*	12.7*	9.1*
Cc1cccc(N2C(=O)N3[C@H](c4ccc(Br)cc4)[C@@H]4C(=O)N(C(C)(C)C)C(=O)[C@@H]4[C@]3(Cc3ccc(Cl)cc3)C2=O)c1	10.4*	89.0*	0.5	-0.3	17.7	16.8*	.	.	FAS-TE inh conf=44.7
CCc1cccc(CC)c1NC(=O)/C(C#N)=C/c1ccccc1C(F)(F)F	8.0*	53.5*	0.1	-1.2	-12.1	13.0*	.	.	FAS-TE inh conf=60.7*
CCOC(=O)Cc1c(C)nc2c(-c3ccc(Cl)cc3)cnn2c1C	5.0	19.7	-7.2	1.9	.	.	.	.
NNC(=O)c1cccn(Cc2ccc(Cl)cc2Cl)c1=O	1.9	-3.2	-0.5	-1.3	.	.	.	.
CCN(C(=O)COC(=O)c1nccnc1N)c1cccc2ccccc12	1.1	-9.3	10.4	-1.1	.	.	.	.
CCOC(=O)C1CCN(C=Nc2cc(C)on2)CC1	-0.6	-9.9	-0.7	-0.2	.	.	.	.
c1csc(-c2nc3nc4ccccc4nc3n2Cc2ccc3c(c2)OCO3)c1	1.3	25.6	-0.2	1.6	.	.	.	.
O=[N+]([O-])c1ccccc1Nc1nc(-c2cccnc2)cs1	9.1*	2.5	-0.2	9.2*	87.3*	26.3*	9.6*	7.7*
C/C(=N\NC(=O)c1nnn(-c2nonc2N)c1CSc1ccc(C)cc1)c1ccco1	-1.0	6.8	-0.2	-1.4	.	.	.	.
CCOC(=O)[C@H]1[C@H]2COc3ccc(Br)cc3[C@@H]2N2C(=O)c3c(C)cc(C)cc3NC(=O)[C@@]12C	14.4*	68.4*	0.6	0.2	28.3*	18.6*	.	.	FAS-TE inh conf=22.1
SMILES	FXN GAA850 act	FAS TE block	proKLK7 act	SMARCA2 act	GAA30 counter	GAA850 confirm	SMARCA2 act conf	VP16 Luc act	others
CC(C)N1C(=O)S/C(=C\c2ccc(-c3ccc(Cl)c(C(=O)O)c3)o2)C1=O	8.2*	69.0*	-0.2	14.6*	115.6*	37.5*	12.4*	12.7*	FAS-TE inh conf=75.0*
Nc1c(C(=O)NCC2CCCO2)c2nc3ccccc3nc2n1-c1ccccc1 (stereo unspecified)	-1.1	-0.9	-33.6	0.0	.	.	.	.
O=C(/C=C/c1ccc(S(=O)(=O)N2CCOCC2)cc1)N1CCN(c2ccccc2)CC1	-0.2	0.5	0.0	-2.4	.	.	.	.
COc1cc(/C=C/c2ccc3cccc(O)c3n2)cc(Cl)c1OC	13.4*	16.1	0.6	11.6*	-78.9	-23.4	-6.0	33.7*
CCN(C[C@H]1N[C@@](CC)(C(=O)OC)[C@H]2C(=O)N(C)C(=O)[C@@H]12)C(=O)c1ccc(F)cc1	0.4	-9.9	-0.3	-0.1	.	.	.	.
COc1ccc(/C=C2\OC(=O)c3c(OC)cccc32)cc1OC	10.5*	10.7	-119.4	8.6*	111.4*	45.2*	22.1*	13.9*
O=S(=O)(c1ccc(Br)cc1)c1nc(-c2ccco2)oc1NCCCn1ccnc1	-1.2	-2.5	1.6	-1.5	.	.	.	.
C=CCNC(=O)c1c(Br)cnn1-c1ccc(C)cc1	8.2*	4.4	1.3	9.2*	104.7*	33.0*	10.6*	10.7*
O=C(NCc1ccc(F)cc1)C1CC(=O)N(CCc2ccccc2)C1 (stereo unspecified)	0.4	-1.7	0.0	0.9	.	.	.	.

Screening data as filed in PubChem BioAssay.
